# Results as given in PubChem BioAssay (EPA / NIEHS).
# Several values for one entry are separate records, joined by “and”; a condition that tells them apart may be missing. Equal values may be shown once. Some structures have more than one record in an assay (separate samples or runs), and their calls can disagree. Activity calls are given as the source filed them. How the source made its calls: active means hit-call score of the fitted dose curve at least 0.9, where 1 is the maximum; inactive means score below 0.9.
# Columns and labels:
# [1] = ATG_GLI_CIS: Attagene CIS-FACTORIAL HepG2 Assay for human Zinc Finger Protein GLI1 (AID 2282945); conditions: HepG2, Attagene cis-factorial reporter mRNA, GLI element; actives raise or lower the signal
# In short: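 Bidirectional curve fits relative to DMSO, using reporter mRNA levels from RT-PCR plus capillary electrophoresis. Cells were HepG2 transiently carrying cis-regulated reporter constructs, harvested 24 h after dosing.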
# [2] = molecular target: Bile acid receptor (Homo sapiens) (UniProt Q96RI1); experiment: ATG_IR1_CIS: Attagene CIS-FACTORIAL HepG2 Assay for human Nuclear Receptor Subfamily 1 Group H Member 4 (NR1H4), IR1 submotif (AID 2282946); conditions: IR1 reporter transcription, actives raise or lower the signal
# Chain of Bile acid receptor (Homo sapiens) (Q96RI1 whole entry, looked up, the tested form may be a part): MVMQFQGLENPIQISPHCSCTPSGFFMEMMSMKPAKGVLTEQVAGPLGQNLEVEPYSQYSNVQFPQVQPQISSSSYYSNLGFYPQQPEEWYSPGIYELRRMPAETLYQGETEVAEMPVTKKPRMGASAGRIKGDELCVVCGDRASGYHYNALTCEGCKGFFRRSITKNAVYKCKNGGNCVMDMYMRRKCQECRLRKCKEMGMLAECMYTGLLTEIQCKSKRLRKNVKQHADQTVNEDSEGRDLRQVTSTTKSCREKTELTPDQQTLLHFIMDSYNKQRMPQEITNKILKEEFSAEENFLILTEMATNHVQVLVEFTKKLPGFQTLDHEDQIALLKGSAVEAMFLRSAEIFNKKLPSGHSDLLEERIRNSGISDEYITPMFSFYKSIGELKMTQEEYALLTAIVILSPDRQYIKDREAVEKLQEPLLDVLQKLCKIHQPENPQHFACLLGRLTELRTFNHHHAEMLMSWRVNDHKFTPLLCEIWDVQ
# In short: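 Cells (human HepG2) carry transiently transfected cis-promoter reporter transcription units. Compounds are incubated 24 h, total RNA is reverse-transcribed and amplified, and labelled fragments are resolved by capillary electrophoresis. Curves use DMSO as baseline.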
# [3] = ATG_GRE_CIS: Attagene CIS-FACTORIAL HepG2 Assay for human Glucocorticoid Response Elements (GRE) (AID 2282947); conditions: HepG2 GRE cis-reporter, Attagene multiplex mRNA; actives raise or lower the signal
# In short: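 Assay uses human hepatoma HepG2 cells transfected with cis-promoter reporter units, exposed 24 h. mRNA from reporters detected by RT-PCR plus capillary electrophoresis; DMSO serves as negative control and baseline.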
# [4] = ATG_ISRE_CIS: Attagene CIS-FACTORIAL HepG2 Assay for human Interferon Regulatory Factor 1 (IRF1) binding to an Interferon-Stimulated Response Element (ISRE) (AID 2282948); conditions: HepG2 ISRE cis-reporter (Attagene), mRNA transcription readout; actives raise or lower the signal
# In short: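 HepG2 cells transiently transfected with multiplexed cis-promoter reporter units; after 24 h compound exposure, reporter mRNA quantified by RT-PCR, FAM labelling, HpaI digestion and capillary electrophoresis. Bidirectional fit versus DMSO baseline.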
# [5] = ATG_M_06_CIS: Attagene CIS-FACTORIAL HepG2 Assay for M06 Transcription Factor (Internal Marker) (AID 2282950); conditions: HepG2 Attagene CIS-FACTORIAL M06 internal marker reporter; actives raise or lower the signal
# In short: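 Fluorescence-labelled RT-PCR products from cis-promoter reporter units, cut with HpaI and resolved by capillary electrophoresis, give the signal. Cells are human HepG2, dosed for 24 h. Serves as background control, fitted relative to DMSO.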
# [6] = molecular target: Hepatocyte nuclear factor 6 (Homo sapiens) (UniProt Q9UBC0); experiment: ATG_HNF6_CIS: Attagene CIS-FACTORIAL HepG2 Assay for human Hepatocyte Nuclear Factor 6 (HNF6) (AID 2282952); conditions: HepG2 Attagene cis-factorial HNF6 reporter transcription; actives raise or lower the signal
# Chain of Hepatocyte nuclear factor 6 (Homo sapiens) (Q9UBC0 whole entry, looked up): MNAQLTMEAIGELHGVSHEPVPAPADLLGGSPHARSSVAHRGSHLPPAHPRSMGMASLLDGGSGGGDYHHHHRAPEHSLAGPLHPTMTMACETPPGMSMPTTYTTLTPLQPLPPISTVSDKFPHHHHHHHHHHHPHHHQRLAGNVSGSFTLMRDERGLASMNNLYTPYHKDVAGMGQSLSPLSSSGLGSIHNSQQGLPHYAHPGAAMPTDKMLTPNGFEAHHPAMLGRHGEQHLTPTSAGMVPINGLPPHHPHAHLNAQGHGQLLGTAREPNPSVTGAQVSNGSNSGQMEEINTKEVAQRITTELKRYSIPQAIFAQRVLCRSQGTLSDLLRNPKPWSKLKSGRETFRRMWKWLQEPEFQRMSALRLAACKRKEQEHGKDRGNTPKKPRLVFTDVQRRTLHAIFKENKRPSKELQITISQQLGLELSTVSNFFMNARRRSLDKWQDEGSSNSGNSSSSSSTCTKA
# In short: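 HepG2 cells transiently transfected with cis-element-driven multiple reporter transcription units, dosed 24 h; reporter mRNA quantified by RT-PCR, FAM primer extension, HpaI digestion and capillary electrophoresis; bidirectional fit versus DMSO baseline.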
# [7] = molecular target: Heat shock factor protein 1 (Homo sapiens) (UniProt Q00613); experiment: ATG_HSE_CIS: Attagene CIS-FACTORIAL HepG2 Assay for human Heat Shock Transcription Factor 1 (HSE) (AID 2282953); conditions: HepG2 HSE cis-reporter, Attagene RNA transcription; actives raise or lower the signal
# Chain of Heat shock factor protein 1 (Homo sapiens) (Q00613 whole entry, looked up): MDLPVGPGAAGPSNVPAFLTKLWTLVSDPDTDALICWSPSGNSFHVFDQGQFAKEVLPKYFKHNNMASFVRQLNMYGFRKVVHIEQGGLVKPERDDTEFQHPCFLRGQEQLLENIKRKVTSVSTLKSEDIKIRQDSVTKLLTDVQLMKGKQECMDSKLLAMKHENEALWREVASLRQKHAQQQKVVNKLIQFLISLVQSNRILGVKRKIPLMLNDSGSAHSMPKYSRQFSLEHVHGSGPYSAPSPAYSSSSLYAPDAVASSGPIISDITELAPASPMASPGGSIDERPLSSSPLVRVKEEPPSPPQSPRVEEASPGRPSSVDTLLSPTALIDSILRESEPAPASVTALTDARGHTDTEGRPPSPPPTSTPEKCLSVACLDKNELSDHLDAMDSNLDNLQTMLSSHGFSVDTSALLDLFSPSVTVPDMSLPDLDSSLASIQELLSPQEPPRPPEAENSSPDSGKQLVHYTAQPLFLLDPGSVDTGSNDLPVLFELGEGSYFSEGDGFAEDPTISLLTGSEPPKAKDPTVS
# In short: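 After a 24 h incubation with test chemical, transfected HepG2 cells were harvested for RNA; reporter transcripts were measured by RT-PCR and capillary electrophoresis. Values reflect gain or loss of signal relative to DMSO.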
# [8] = ATG_MRE_CIS: Attagene CIS-FACTORIAL HepG2 Assay for human Metal Responsive Element (MRE) (AID 2282954); conditions: HepG2 MRE cis-reporter transcription, Attagene multiplex; actives raise or lower the signal
# In short: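 After a 24 h chemical exposure, transiently transfected HepG2 cells yield RNA whose reporter sequences are amplified, FAM-labelled and sized by capillary electrophoresis. Curves are fitted bidirectionally relative to DMSO.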
# [9] = molecular target: Paired box protein Pax-6 (Homo sapiens) (UniProt P26367); experiment: ATG_Pax6_CIS: Attagene CIS-FACTORIAL HepG2 Assay for human Paired Box 6 (PAX6) (AID 2282956); conditions: HepG2 CIS-FACTORIAL PAX6 reporter transcription, RNA readout; actives raise or lower the signal
# Chain of Paired box protein Pax-6 (Homo sapiens) (P26367 whole entry, looked up): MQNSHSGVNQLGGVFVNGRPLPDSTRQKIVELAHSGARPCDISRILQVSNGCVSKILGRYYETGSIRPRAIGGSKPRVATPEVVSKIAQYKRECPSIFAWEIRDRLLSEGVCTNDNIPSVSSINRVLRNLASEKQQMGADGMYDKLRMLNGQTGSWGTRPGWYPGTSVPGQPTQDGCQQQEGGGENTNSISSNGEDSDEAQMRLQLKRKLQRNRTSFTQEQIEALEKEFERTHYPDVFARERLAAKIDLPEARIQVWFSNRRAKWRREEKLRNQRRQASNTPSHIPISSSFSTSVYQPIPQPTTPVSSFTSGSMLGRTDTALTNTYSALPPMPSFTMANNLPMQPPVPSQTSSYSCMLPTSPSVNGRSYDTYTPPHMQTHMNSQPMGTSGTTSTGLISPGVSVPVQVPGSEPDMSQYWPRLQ
# In short: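 HepG2 cells transiently transfected with multiplexed cis-promoter reporter units (endogenous TF activity) were dosed for 24 h. Reporter mRNA was quantified by RT-PCR, 6-FAM labeling, HpaI digestion and capillary electrophoresis; bidirectional fitting versus DMSO baseline.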
# [10] = ATG_PXRE_CIS: Attagene CIS-FACTORIAL HepG2 Assay for human Pregnane X Receptor Element (PXRE) (AID 2282957); conditions: HepG2 Attagene CIS-FACTORIAL PXRE reporter, mRNA; actives raise or lower the signal
# In short: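 HepG2 cells transiently transfected with cis-regulated multiple reporter transcription units; endogenous factor activity measured as reporter mRNA 24 h after dosing. RT-PCR, fluorescent primer extension, HpaI digestion, capillary electrophoresis; bidirectional fit versus DMSO baseline.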
# [11] = ATG_PPRE_CIS: Attagene CIS-FACTORIAL HepG2 Assay for human Peroxisome Proliferator-activated Response Element (PPRE) (AID 2282958); conditions: HepG2 PPRE cis-element reporter, Attagene transcription factor profiling; actives raise or lower the signal
# In short: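 PPRE activity in HepG2: transient cis-reporter transfection, 24 h compound incubation, reporter mRNA by RT-PCR and CE fluorescence; gain/loss fitted against DMSO.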
# [12] = ATG_RORE_CIS: Attagene CIS-FACTORIAL HepG2 Assay for human RAR-related Orphan Receptor Element (RORE) (AID 2282959); conditions: HepG2 Attagene cis-factorial RORE reporter, mRNA; actives raise or lower the signal
# In short: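 A 24-hour exposure of transfected HepG2 hepatoma cells precedes RNA isolation and reporter RT-PCR. Labeled products are digested with HpaI and resolved by capillary electrophoresis, with gain or loss of signal scored relative to DMSO.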
# [13] = ATG_Sox_CIS: Attagene CIS-FACTORIAL HepG2 Assay for human SRY-box transcription factor (SOX) (AID 2282960); conditions: HepG2 Attagene cis-factorial SOX reporter, mRNA; actives raise or lower the signal
# In short: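 HepG2, cis reporter units, 24 h exposure. Reporter mRNA: RT-PCR → FAM labelling → HpaI → CE fluorescence. Bidirectional fit vs DMSO.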
# [14] = molecular target: Transcription factor Sp1 (Homo sapiens) (UniProt P08047); experiment: ATG_Sp1_CIS: Attagene CIS-FACTORIAL HepG2 Assay for human Specificity Protein 1 (Sp1) (AID 2282961); conditions: HepG2 Sp1 cis-reporter transcription, actives raise or lower the signal
# Chain of Transcription factor Sp1 (Homo sapiens) (P08047 whole entry, looked up, the tested form may be a part): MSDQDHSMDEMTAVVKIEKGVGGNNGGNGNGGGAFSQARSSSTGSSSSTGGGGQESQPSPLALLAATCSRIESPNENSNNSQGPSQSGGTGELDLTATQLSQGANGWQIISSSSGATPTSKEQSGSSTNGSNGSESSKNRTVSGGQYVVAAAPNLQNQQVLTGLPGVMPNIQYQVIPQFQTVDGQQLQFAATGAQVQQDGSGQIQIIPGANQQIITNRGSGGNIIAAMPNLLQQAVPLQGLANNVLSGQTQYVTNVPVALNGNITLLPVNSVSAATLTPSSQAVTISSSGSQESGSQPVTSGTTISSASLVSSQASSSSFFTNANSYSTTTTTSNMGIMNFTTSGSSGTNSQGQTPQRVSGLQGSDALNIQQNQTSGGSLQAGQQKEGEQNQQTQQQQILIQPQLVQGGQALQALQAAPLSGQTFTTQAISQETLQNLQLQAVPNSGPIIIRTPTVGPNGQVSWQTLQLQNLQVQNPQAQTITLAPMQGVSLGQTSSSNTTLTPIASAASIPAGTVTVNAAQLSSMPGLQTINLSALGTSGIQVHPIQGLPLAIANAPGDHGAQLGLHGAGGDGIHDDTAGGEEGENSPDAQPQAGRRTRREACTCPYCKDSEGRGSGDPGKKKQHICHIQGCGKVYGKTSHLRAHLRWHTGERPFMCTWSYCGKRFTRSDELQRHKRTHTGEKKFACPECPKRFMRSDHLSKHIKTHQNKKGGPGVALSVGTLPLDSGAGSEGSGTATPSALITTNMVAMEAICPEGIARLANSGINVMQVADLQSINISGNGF
# In short: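 Liver-derived HepG2 cells, cis-element reporter library, 24 h treatment; RNA isolated, cDNA amplified with reporter-specific primers, FAM-labeled fragments sized on capillary analyzer. DMSO baseline, bidirectional curve fit.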
# [15] = ATG_SREBP_CIS: Attagene CIS-FACTORIAL HepG2 Assay for human Sterol Regulatory Element Binding (SREBP) (AID 2282962); conditions: HepG2 Attagene cis-factorial SREBP reporter, mRNA; actives raise or lower the signal
# In short: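 HepG2 cells transiently transfected with multiplexed cis-element reporter units report endogenous transcription factor activity. After 24 h of chemical exposure, reporter mRNA was quantified by RT-PCR, 6-FAM labelling, HpaI digestion and capillary electrophoresis; bidirectional fits used DMSO as baseline.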
# [16] = molecular target: Signal transducer and activator of transcription 3 (Homo sapiens) (UniProt P40763); experiment: ATG_STAT3_CIS: Attagene CIS-FACTORIAL HepG2 Assay for human Signal Transducer and Activator of Transcription 3 (STAT3) (AID 2282963); conditions: HepG2, Attagene cis-factorial STAT3 reporter transcription; actives raise or lower the signal
# Chain of Signal transducer and activator of transcription 3 (Homo sapiens) (P40763 whole entry, looked up): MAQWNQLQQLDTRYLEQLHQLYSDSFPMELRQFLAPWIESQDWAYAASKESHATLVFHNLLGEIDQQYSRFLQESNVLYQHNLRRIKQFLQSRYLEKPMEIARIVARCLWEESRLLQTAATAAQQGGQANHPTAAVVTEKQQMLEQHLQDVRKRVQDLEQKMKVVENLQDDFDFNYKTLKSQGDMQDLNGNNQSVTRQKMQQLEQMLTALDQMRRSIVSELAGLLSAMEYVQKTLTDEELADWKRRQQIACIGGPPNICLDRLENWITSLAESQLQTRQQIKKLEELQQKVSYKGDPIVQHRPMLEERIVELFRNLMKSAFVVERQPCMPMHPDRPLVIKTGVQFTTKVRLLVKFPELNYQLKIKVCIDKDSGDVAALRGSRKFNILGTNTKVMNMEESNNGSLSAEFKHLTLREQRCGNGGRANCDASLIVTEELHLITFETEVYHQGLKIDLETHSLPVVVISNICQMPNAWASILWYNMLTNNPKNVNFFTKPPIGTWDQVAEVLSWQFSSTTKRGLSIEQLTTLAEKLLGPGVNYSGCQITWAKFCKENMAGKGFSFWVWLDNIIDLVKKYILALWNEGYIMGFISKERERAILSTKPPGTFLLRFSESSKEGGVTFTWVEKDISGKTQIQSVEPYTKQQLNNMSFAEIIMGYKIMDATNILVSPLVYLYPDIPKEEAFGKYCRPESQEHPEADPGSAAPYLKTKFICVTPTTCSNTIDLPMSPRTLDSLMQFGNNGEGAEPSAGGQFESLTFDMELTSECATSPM
# In short: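 After a 24 h compound incubation, total RNA from MRTU-transfected HepG2 cells was converted to cDNA and reporter sequences PCR-amplified, labelled and profiled by capillary electrophoresis. Gain and loss of signal were referenced to DMSO.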
# [17] = ATG_TA_CIS: Attagene CIS-FACTORIAL HepG2 Assay for human TA Basal Promoter (AID 2282964); conditions: HepG2 Attagene CIS-factorial TA basal promoter reporter; actives raise or lower the signal
# In short: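 Multiplexed mRNA reporter assay, HepG2, 24 h. Reporter cDNA amplified, 6-FAM primer-extended, HpaI-cut, CE-sized; DMSO = negative control and baseline.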
# [18] = molecular target: Hypoxia-inducible factor 1-alpha (Homo sapiens) (UniProt Q16665); experiment: ATG_HIF1a_CIS: Attagene CIS-FACTORIAL HepG2 Assay for human Hypoxia Inducible Factor 1 (HIF1A) (AID 2282951); conditions: HepG2 Attagene cis-factorial HIF1a reporter transcription; actives raise or lower the signal
# Chain of Hypoxia-inducible factor 1-alpha (Homo sapiens) (Q16665 whole entry, looked up): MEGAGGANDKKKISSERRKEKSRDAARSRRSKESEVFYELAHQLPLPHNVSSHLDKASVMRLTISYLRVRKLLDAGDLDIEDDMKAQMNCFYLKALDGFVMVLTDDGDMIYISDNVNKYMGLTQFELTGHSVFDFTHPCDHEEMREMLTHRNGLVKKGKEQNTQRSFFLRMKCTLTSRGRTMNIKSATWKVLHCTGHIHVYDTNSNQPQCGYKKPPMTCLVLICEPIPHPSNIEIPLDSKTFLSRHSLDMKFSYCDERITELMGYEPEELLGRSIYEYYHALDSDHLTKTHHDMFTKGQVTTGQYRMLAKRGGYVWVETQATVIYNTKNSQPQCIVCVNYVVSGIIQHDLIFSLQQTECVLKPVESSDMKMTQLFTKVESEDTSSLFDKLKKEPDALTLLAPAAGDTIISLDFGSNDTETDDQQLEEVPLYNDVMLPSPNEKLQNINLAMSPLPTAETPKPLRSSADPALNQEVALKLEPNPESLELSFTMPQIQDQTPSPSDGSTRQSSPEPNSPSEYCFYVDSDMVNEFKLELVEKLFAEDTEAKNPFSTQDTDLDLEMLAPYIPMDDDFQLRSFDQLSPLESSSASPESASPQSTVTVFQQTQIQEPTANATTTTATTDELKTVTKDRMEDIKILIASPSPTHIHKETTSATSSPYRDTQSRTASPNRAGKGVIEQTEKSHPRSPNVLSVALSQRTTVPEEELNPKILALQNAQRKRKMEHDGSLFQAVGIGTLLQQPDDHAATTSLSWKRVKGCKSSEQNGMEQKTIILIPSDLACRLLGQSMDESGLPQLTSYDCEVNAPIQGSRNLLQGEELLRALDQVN
# In short: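 After 24 h chemical exposure of reporter-transfected HepG2 cells, reporter cDNA was PCR-amplified, labelled by 6-FAM primer extension (2 min 95 C, 20 s 68 C, 10 min 72 C), HpaI-cut (2 h, 37 C) and analysed by CE.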
# [19] = ATG_M_32_CIS: Attagene CIS-FACTORIAL HepG2 Assay for M32 Transcription Factor (Internal Marker) (AID 2282949); conditions: HepG2 Attagene cis-factorial M32 reporter, mRNA; actives raise or lower the signal;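 further: background control marker of the multiplexed CIS panel rather than a real target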
# In short: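 Internal background marker read-out: RT-PCR/capillary electrophoresis fluorescence of reporter transcripts from transiently transfected HepG2 cells after 24 h chemical exposure. Activity fitted bidirectionally relative to DMSO negative control.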
# [20] = ATG_PBREM_CIS: Attagene CIS-FACTORIAL HepG2 Assay for human Phenobarbital-responsive Enhancer Module (PBREM) (AID 2282955); conditions: HepG2 PBREM cis-reporter, Attagene multiplexed transcription; actives raise or lower the signal
# In short: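 Measures endogenous factor action on a phenobarbital-responsive enhancer module. HepG2 transiently carrying cis reporters, 24 h treatment, mRNA read-out by RT-PCR plus capillary electrophoresis.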
compound,measurement,setting,value
O=C1OC2(c3ccccc31)c1cc(Br)c(O)c(Br)c1Oc1c2cc(Br)c(O)c1Br,outcome,[1],inactive
same,outcome,[2],inactive
same,outcome,[3],inactive
same,outcome,[4],inactive
same,outcome,[5],inactive
same,outcome,[6],inactive
same,outcome,[7],inactive
same,AC50,[8],76.3 µM (active)
same,outcome,[8],inactive
same,outcome,[9],inactive
same,AC50,[10],25.8 µM (active) and 5.86 µM (active)
same,outcome,[11],inactive
same,AC50,[12],74.9 µM (active) and 46.2 µM (active)
same,outcome,[13],inactive
same,outcome,[14],inactive
same,outcome,[15],inactive
same,outcome,[16],inactive
same,outcome,[17],inactive
ClC1=C(Cl)C(Cl)(Cl)C(Cl)=C1Cl,AC50,[1],11.1 µM (active) and 6.27 µM (active)
same,outcome,[3],inactive
same,AC50,[4],14.6 µM (active) and 11.1 µM (active)
same,outcome,[5],inactive
same,outcome,[18],inactive
same,AC50,[6],8.06 µM (active)
same,outcome,[6],inactive
same,AC50,[7],8.88 µM (active) and 5.39 µM (active)
same,AC50,[8],20.2 µM (active) and 6.9 µM (active)
same,AC50,[9],18.4 µM (active) and 6.7 µM (active)
same,AC50,[10],16.2 µM (active) and 6.82 µM (active)
same,outcome,[11],inactive
same,outcome,[12],inactive
same,outcome,[13],inactive
same,AC50,[14],15.7 µM (active) and 7.29 µM (active)
same,AC50,[15],11.1 µM (active)
same,outcome,[15],inactive
same,AC50,[16],21.7 µM (active)
same,outcome,[16],inactive
same,outcome,[17],inactive
Cc1cc(C)c(O)c(C)c1,outcome,[1],inactive
same,outcome,[2],inactive
same,outcome,[3],inactive
same,outcome,[4],inactive
same,outcome,[5],inactive
same,outcome,[18],inactive
same,outcome,[6],inactive
same,outcome,[7],inactive
same,outcome,[8],inactive
same,outcome,[9],inactive
same,outcome,[10],inactive
same,outcome,[11],inactive
same,outcome,[12],inactive
same,outcome,[13],inactive
same,outcome,[14],inactive
same,outcome,[15],inactive
same,outcome,[16],inactive
same,outcome,[17],inactive
COCC(C)O (configuration not stated),outcome,[1],inactive
same,outcome,[3],inactive
same,outcome,[4],inactive
same,outcome,[19],inactive
same,outcome,[5],inactive
same,outcome,[18],inactive
same,outcome,[6],inactive
same,outcome,[8],inactive
same,outcome,[9],inactive
same,outcome,[10],inactive
same,outcome,[13],inactive
same,outcome,[14],inactive
same,outcome,[15],inactive
same,outcome,[16],inactive
same,outcome,[17],inactive
CN(C)C=O,outcome,[1],inactive
same,outcome,[2],inactive
same,outcome,[4],inactive
same,outcome,[19],inactive
same,outcome,[5],inactive
same,outcome,[18],inactive
same,outcome,[6],inactive
same,outcome,[7],inactive
same,outcome,[8],inactive
same,outcome,[20],inactive
same,outcome,[9],inactive
same,outcome,[10],inactive
same,outcome,[12],inactive
same,outcome,[13],inactive
same,outcome,[14],inactive
same,outcome,[15],inactive
same,outcome,[16],inactive
same,outcome,[17],inactive
CC(C)(C)CC(C)(C)c1ccc(O)c(-n2nc3ccccc3n2)c1,outcome,[1],inactive
same,outcome,[2],inactive
same,outcome,[3],inactive
same,outcome,[4],inactive
same,outcome,[5],inactive
same,outcome,[6],inactive
same,outcome,[7],inactive
same,outcome,[8],inactive
same,outcome,[20],inactive
same,outcome,[9],inactive
same,AC50,[10],1.15 µM (active)
same,outcome,[11],inactive
same,outcome,[12],inactive
same,outcome,[13],inactive
same,outcome,[14],inactive
same,outcome,[15],inactive
same,outcome,[16],inactive
same,outcome,[17],inactive
